Measurements as given in PMC3218832.

Columns and labels:
Test in all cases: protein binding microarray; high values mean tight binding
Conditions in all cases: dsDNA, one strand shown
RELARELA (p65 homodimer) = RELARELA (p65 homodimer) (Homo sapiens, UniProt Q04206 1-307)
p50p50 homodimer = p50p50 homodimer (Homo sapiens, UniProt P19838 7-356)
p52p52 homodimer = target: T1, p52p52 homodimer (Homo sapiens, UniProt Q00653 4-332)
T1 sequence: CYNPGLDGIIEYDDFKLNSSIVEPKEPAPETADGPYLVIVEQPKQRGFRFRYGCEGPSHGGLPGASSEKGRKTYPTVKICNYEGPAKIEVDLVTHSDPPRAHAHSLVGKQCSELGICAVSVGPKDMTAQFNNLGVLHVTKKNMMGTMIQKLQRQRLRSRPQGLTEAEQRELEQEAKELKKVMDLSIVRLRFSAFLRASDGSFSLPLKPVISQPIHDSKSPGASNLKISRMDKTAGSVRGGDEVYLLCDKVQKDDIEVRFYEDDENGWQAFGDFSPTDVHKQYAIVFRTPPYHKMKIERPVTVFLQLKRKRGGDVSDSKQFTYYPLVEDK

[1] = target: RELA (p65) subunit of heterodimer;p50 subunit (Homo sapiens;Homo sapiens, UniProt Q04206;P19838 1-307;7-356)
RELA (p65) subunit of heterodimer;p50 subunit, sequence (Q04206 1-307, chain 1 of 2): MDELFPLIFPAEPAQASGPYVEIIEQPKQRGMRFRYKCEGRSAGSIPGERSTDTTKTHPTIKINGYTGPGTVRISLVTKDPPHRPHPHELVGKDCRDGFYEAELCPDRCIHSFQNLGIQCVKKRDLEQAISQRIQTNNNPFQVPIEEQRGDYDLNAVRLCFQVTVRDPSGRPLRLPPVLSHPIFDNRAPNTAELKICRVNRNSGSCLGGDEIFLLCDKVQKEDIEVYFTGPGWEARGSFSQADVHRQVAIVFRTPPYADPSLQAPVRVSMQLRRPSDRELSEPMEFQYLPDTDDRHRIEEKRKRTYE
RELA (p65) subunit of heterodimer;p50 subunit, sequence (P19838 7-356, chain 2 of 2): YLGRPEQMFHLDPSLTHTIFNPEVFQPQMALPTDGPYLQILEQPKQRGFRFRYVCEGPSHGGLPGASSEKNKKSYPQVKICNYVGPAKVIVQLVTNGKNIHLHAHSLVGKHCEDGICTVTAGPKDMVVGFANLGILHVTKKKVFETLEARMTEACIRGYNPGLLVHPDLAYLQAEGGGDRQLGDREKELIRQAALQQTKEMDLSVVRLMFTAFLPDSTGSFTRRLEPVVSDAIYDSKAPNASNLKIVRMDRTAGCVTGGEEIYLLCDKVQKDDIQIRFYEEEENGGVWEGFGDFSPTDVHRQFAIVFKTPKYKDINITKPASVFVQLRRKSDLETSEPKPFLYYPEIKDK

[2] = target: RELA (p65) subunit of heterodimer;p52 subunit (Homo sapiens;Homo sapiens, UniProt Q04206;Q00653 1-307;4-332)
RELB subunit;p50 subunit = RELB subunit;p50 subunit (Homo sapiens;Homo sapiens, UniProt Q01201;P19838 120-401;7-356)
RELB subunit;p52 subunit = target: T2, RELB subunit;p52 subunit (Homo sapiens;Homo sapiens, UniProt Q01201;Q00653 120-401;4-332)
T2 sequence 1: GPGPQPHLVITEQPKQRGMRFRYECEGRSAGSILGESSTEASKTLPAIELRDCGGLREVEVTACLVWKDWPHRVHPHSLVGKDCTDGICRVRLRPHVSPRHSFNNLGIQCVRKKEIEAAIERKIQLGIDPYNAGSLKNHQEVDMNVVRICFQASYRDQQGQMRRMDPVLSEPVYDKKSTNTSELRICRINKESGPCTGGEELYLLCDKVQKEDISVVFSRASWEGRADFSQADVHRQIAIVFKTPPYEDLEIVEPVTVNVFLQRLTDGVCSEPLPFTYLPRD
T2 sequence 2: T1 sequence

[3] = target: C-Rel subunit;p50 subunit (Homo sapiens;Homo sapiens, UniProt Q04864;P19838 1-285;7-356)
[4] = target: T3, C-Rel subunit;p52 subunit (Homo sapiens;Homo sapiens, UniProt Q04864;Q00653 1-285;4-332)
T3 sequence 1: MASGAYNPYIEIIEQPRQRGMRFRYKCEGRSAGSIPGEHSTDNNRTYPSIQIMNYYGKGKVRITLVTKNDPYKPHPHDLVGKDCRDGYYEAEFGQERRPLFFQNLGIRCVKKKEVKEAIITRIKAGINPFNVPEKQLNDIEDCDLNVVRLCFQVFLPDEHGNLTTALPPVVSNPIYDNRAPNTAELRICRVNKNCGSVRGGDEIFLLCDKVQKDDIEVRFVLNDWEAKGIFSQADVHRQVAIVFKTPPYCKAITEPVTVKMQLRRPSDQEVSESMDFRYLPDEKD
T3 sequence 2: T1 sequence

p50p50 homodimer, sequence (P19838 7-356): as the sequence (P19838 7-356, chain 2 of 2) above
RELARELA (p65 homodimer), sequence (Q04206 1-307): as the sequence (Q04206 1-307, chain 1 of 2) above

Sequence	binding signal (RELARELA (p65 homodimer))	binding signal (p50p50 homodimer)	binding signal (p52p52 homodimer)	binding signal [1]	binding signal [2]	binding signal (RELB subunit;p50 subunit)	binding signal (RELB subunit;p52 subunit)	binding signal [3]	binding signal [4]
CAGGACACCCT	-0.817 z-score	-1.69 z-score	-0.717 z-score	-0.865 z-score	-0.828 z-score	-0.795 z-score	-0.656 z-score	-1.21 z-score	-0.705 z-score
GGGGTTGTCCC	2.19 z-score	0.663 z-score	2.99 z-score	1.73 z-score	2.67 z-score	2.02 z-score	1.88 z-score	1.31 z-score	2.32 z-score
GGGAAGACCCT	0.871 z-score	0.365 z-score	1.66 z-score	1 z-score	1.17 z-score	0.374 z-score	1.01 z-score	0.481 z-score	1.03 z-score
AAAATAACCCC	0.617 z-score	1.07 z-score	1.26 z-score	1.03 z-score	1.24 z-score	0.895 z-score	1.14 z-score	0.682 z-score	1.16 z-score
GAGTGACTCCC	-0.623 z-score	-0.849 z-score	-0.413 z-score	-0.796 z-score	-0.812 z-score	-0.601 z-score	-0.827 z-score	-0.837 z-score	-0.832 z-score
AAAGTGCCCCC	0.331 z-score	1.09 z-score	0.518 z-score	0.793 z-score	0.904 z-score	0.839 z-score	1.17 z-score	0.964 z-score	0.619 z-score
GAGTTGGCCCT	-0.84 z-score	-1.24 z-score	-0.495 z-score	-0.546 z-score	-0.734 z-score	-0.243 z-score	-0.397 z-score	-0.778 z-score	-0.623 z-score
AGATGCGCCCT	-0.621 z-score	-1.13 z-score	-0.603 z-score	-0.768 z-score	-0.721 z-score	-1.01 z-score	-0.804 z-score	-1.47 z-score	-0.758 z-score
AGAGGAGCCCC	-0.573 z-score	0.291 z-score	0.0479 z-score	-0.113 z-score	-0.0242 z-score	0.0681 z-score	0.0342 z-score	-0.0137 z-score	-0.225 z-score
GAGGAGCTCCT	-0.566 z-score	-1.81 z-score	-0.78 z-score	-1.13 z-score	-0.927 z-score	-1.05 z-score	-1.06 z-score	-1.73 z-score	-0.927 z-score
GAGTGCGCCCC	-0.402 z-score	-0.17 z-score	-0.0852 z-score	-0.178 z-score	0.0378 z-score	-0.305 z-score	-0.0411 z-score	-0.0592 z-score	-0.0203 z-score
CGGGGTCTCCT	-0.0145 z-score	0.0717 z-score	0.00961 z-score	-0.308 z-score	-0.191 z-score	-0.332 z-score	-0.207 z-score	-0.336 z-score	0.0688 z-score
CGAATGATCCT	-0.807 z-score	-1.92 z-score	-0.659 z-score	-0.966 z-score	-0.935 z-score	-1.16 z-score	-0.928 z-score	-1.72 z-score	-0.968 z-score
CGGTTGCTCCT	-0.357 z-score	-1.5 z-score	-0.686 z-score	-0.927 z-score	-0.989 z-score	-1.09 z-score	-0.904 z-score	-1.44 z-score	-1 z-score
CGAGTGACCCT	-1.21 z-score	-1.33 z-score	-0.545 z-score	-0.827 z-score	-0.906 z-score	-0.855 z-score	-0.722 z-score	-1.34 z-score	-0.744 z-score
CAAAGGCCCCC	-1.53 z-score	0.336 z-score	0.0392 z-score	0.041 z-score	0.0834 z-score	0.123 z-score	0.14 z-score	-0.0908 z-score	0.0137 z-score
AAATATGTCCT	-0.0065 z-score	-1.09 z-score	-0.534 z-score	-0.78 z-score	-0.678 z-score	-0.828 z-score	-0.738 z-score	-0.967 z-score	-0.696 z-score
AGATGGTCCCC	-0.243 z-score	0.441 z-score	0.342 z-score	0.0737 z-score	0.172 z-score	0.435 z-score	0.355 z-score	0.292 z-score	0.217 z-score
CAGGGTCCCCC	-0.42 z-score	0.876 z-score	0.451 z-score	1.23 z-score	0.881 z-score	1.22 z-score	1.39 z-score	0.998 z-score	0.408 z-score
CGAGATTTCCC	1.93 z-score	0.975 z-score	0.882 z-score	1.43 z-score	1.06 z-score	0.804 z-score	0.926 z-score	1.31 z-score	0.887 z-score
GGGTGTTCCCC	1.97 z-score	0.783 z-score	3.21 z-score	2.14 z-score	2.7 z-score	2.21 z-score	2.06 z-score	1.68 z-score	2.56 z-score
CGGATAATCCT	0.536 z-score	-1.31 z-score	-0.659 z-score	-1.04 z-score	-0.831 z-score	-1.02 z-score	-1.08 z-score	-0.945 z-score	-0.765 z-score
CGAGTCTTCCC	0.331 z-score	-0.565 z-score	-0.302 z-score	-0.0997 z-score	-0.304 z-score	-0.386 z-score	-0.409 z-score	0.0328 z-score	-0.153 z-score
GAGGACGTCCC	0.381 z-score	0.144 z-score	0.388 z-score	0.0977 z-score	0.262 z-score	0.14 z-score	0.0168 z-score	0.15 z-score	0.205 z-score
AAGGTACTCCC	-0.19 z-score	0.76 z-score	0.735 z-score	0.376 z-score	0.386 z-score	0.54 z-score	0.302 z-score	0.206 z-score	0.449 z-score
AGAGGTGTCCT	-0.184 z-score	-1.69 z-score	-0.541 z-score	-0.927 z-score	-0.707 z-score	-0.854 z-score	-0.664 z-score	-1.22 z-score	-0.658 z-score
CAGGTTGTCCT	-0.115 z-score	-0.869 z-score	-0.451 z-score	-0.774 z-score	-0.884 z-score	-0.961 z-score	-0.805 z-score	-1.05 z-score	-0.71 z-score
AAAAGCACCCC	-0.281 z-score	0.833 z-score	0.946 z-score	0.86 z-score	1.12 z-score	0.711 z-score	0.952 z-score	0.423 z-score	0.69 z-score
AGGTTCATCCC	-0.622 z-score	-0.302 z-score	-0.0688 z-score	-0.431 z-score	-0.313 z-score	-0.476 z-score	-0.362 z-score	-0.498 z-score	-0.243 z-score
AAAGGAGTCCC	0.141 z-score	0.939 z-score	0.569 z-score	0.732 z-score	0.431 z-score	0.907 z-score	0.607 z-score	0.81 z-score	0.405 z-score
